# Compounds with a hit are over-represented: about 3.5% of the library has one in this group of screens.
# GDH-TPI counter-1: GDH-TPI coupled enzyme inhibition counter-screen; GDH-TPI coupled enzyme counterscreen, NADH absorbance; inhibition, % at 4.8 µM; actives 1.2% (n = 360,000); AID 588335; in the data active = inhibition above about 30%;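 note: 0% = DMSO wells and 100% = wells lacking the enzyme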
# Rv3671c inh: inhibitors of M. tuberculosis serine protease Rv3671c | P9WHR9 | inhibition, % at 5.96 µM | actives 0.048% (n = 320,000) | AID 2606; in the data active = inhibition above about 38%;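 note: extracellular domain of Rv3671c used as enzyme; 0% = enzyme with DMSO and 100% = no enzyme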
# Mtb hypoxia rep: inhibitors of hypoxia-regulated fluorescent reporter in Mycobacterium tuberculosis | M. tuberculosis hypoxia-regulated fluorescent reporter, fluorescence | fluorescence inhibition, % (concentration not given with the values) | actives 0.1% (n = 300,000); in the data active = fluorescence inhibition mostly above about 23%, no sharp cut-off; inactive = mostly below about 17%
# FBA Mtb inh: inhibits M. tuberculosis FBA enzyme | purified M. tuberculosis FBA, fluorescence read-out | P9WQA3 | AID 588726 | actives 2.3% (n = 360,000) | inhibition, % at 1 µM;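 note: 0% = vehicle and 100% = reference inhibitor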
# FadD28 binding: inhibitors of Mycobacterium tuberculosis FadD28 bisubstrate binding | FadD28 bisubstrate probe binding, fluorescence polarization | inhibition, % at 12.5 µM | AID 588549 | actives 0.22% (n = 360,000); in the data active = inhibition above about 8.5%, passing the limit was not always enough
# Mtb UGM inh: blocks M. tuberculosis UGM enzyme; actives 0.06% (n = 320,000); inhibition, % at 10 µM; P9WIQ1; purified UGM, fluorescence polarization probe displacement; in the data active = inhibition above about 10%, passing the limit was not always enough
# Target sequence (P9WIQ1 whole entry, looked up): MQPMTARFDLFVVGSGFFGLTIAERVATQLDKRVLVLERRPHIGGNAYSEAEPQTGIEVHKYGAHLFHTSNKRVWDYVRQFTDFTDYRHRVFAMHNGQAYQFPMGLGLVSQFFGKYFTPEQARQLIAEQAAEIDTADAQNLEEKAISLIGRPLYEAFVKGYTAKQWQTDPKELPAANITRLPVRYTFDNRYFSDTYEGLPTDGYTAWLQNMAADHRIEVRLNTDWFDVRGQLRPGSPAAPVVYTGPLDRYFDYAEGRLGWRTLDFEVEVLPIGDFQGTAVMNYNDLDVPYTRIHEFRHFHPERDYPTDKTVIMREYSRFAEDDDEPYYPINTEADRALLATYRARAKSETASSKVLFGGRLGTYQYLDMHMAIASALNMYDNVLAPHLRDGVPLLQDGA
# Mtb FBA inh conf: confirmation of M. tuberculosis fructose-bisphosphate aldolase inhibitors | shares compounds with FBA Mtb inh | actives 78% (n = 5,600) | inhibition, % at 1 µM | purified M. tuberculosis FBA, fluorescence read-out;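 note: 0% = vehicle wells and 100% = reference inhibitor wells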
# GDH-TPI counter-2: counter-screen for M. tuberculosis FBA inhibitors: GDH-TPI coupled enzyme inhibition; shares compounds with FBA Mtb inh; GDH-TPI coupled enzyme counterscreen, fluorescence; inhibition, % at 1 µM; actives 81% (n = 5,600); AID 652141; in the data active = inhibition above about 10%
# An asterisk follows results filed as active; . = no result shown; + = active, no number. Cut-off read from the data, not from the text of the source, unless noted: active = inhibition above about 27%; inactive = the rest.
SMILES,GDH-TPI counter-1,Rv3671c inh,Mtb hypoxia rep,FBA Mtb inh,FadD28 binding,Mtb UGM inh,Mtb FBA inh conf,GDH-TPI counter-2
CC(=O)Oc1ccc(-c2cc3c(OC(C)=O)cc(OC(C)=O)cc3oc2=O)cc1,8,-9,.,92*,-2,1,171*,195*
Cc1nn(C(C)(C)C)c(C)c1C=NOC(=O)Nc1ccc(Cl)c(Cl)c1,.,.,-16,.,.,.,.,.
COc1ccc(C2=CC(=O)CC(c3ccc(Cl)cc3)C2)cc1 (centres undefined),.,.,3,.,.,.,.,.
Cc1ccc2[nH]c3c(=O)n(CCN4CCOCC4)cnc3c2c1,1,2,8,14,-1,1,.,.
Cc1cc(C)c(OCCCNC2CCCC2)c(Br)c1,6,-5,17,67*,-1,1,+,+
Cc1cccn2c(=O)c3cc(C(=O)NCC4CCCO4)c(=N)n(CCc4ccccc4)c3nc12 (centres undefined),-5,0,4,109*,0,4,76*,64*
Cc1c(OCC(=O)N2CCC(C(N)=O)CC2)ccc2c1oc(=O)c1ccccc12,15,1,.,28*,-3,-1,130*,101*
CCCn1c(=O)c2c(C(=O)OCC)cc(-c3ccco3)nc2n(CCC)c1=O,6,.,-2,41*,1,.,166*,124*
Cn1c(-c2ccccc2)nc2cnccc21,20,1,13,2,-2,0,.,.
O=[N+]([O-])c1ccc(O)c(C=NNc2ncnc3c2cnn3-c2ccccc2)c1,.,.,-8,.,.,.,.,.
COc1ccc(-c2cnc3c(c2)CCC3(C#N)C#N)cc1,7,2,17,58*,-2,3,50*,33*
CC(=O)Oc1ccc(-c2cc3ccccc3oc2=O)cc1,37*,1,6,75*,-2,-3,+,+
C#CCOc1ccc2c(C)cc(=O)oc2c1,7,4,.,40*,1,-5,64*,44*
CCOCCCNC(=O)c1cc2c(-c3ccc(Cl)cc3)nn(C)c2s1,12,-51,.,63*,-14,-2,71*,55*
CCCN(CC(=O)Nc1ccccc1C)C(=O)/C=C/c1cccs1,26,0,-1,-1,-3,.,.,.
CCCCCC(=O)Nc1cc(N(C)C)nc2ccccc12,13,-6,6,23,-3,-2,.,.
COc1ccc(NS(=O)(=O)c2ccc(S(=O)(=O)N3CCOCC3)cc2)cc1,1,-8,5,45*,-2,0,149*,102*
COc1ccc2c(c1)cc(C(=O)N[C@@H](Cc1ccccc1)C(=O)O)n2C,1,-6,17,92*,-1,2,121*,88*
Cc1ccc(NC(=O)CN(C)C(=O)C(C)OC(=O)c2ccccc2NCCO)cc1 (centres undefined),8,13,7,92*,-1,-2,98*,73*
Cc1ccnc(N/C=C(/NC(=O)c2ccccc2)C(=O)NN=Cc2ccc(Cl)cc2)n1,.,.,7,.,.,.,.,.
Cc1cc(N2CCOCC2)nc2cc(O)ccc12,14,-4,1,32*,1,-1,87*,70*
CCCCN1C(=O)/C(=C/C=C2\SCCN2C)SC1=S,-2,.,25,-16,2,.,.,.
Cc1cc(OCC(=O)NC2CCS(=O)(=O)C2)c2c3c(c(=O)oc2c1)CCC3 (centres undefined),3,-4,2,23,0,3,.,.
CCCCc1cc(=O)oc2cc(C)cc(OC(C)C(=O)NCc3ccncc3)c12 (centres undefined),1,7,4,42*,0,-1,109*,76*
COCCNC(=O)[C@@]1(Cc2ccccc2)C=CC(C)N1C(C)=O (some centres undefined),.,.,21,.,.,.,.,.
SMILES,GDH-TPI counter-1,Rv3671c inh,Mtb hypoxia rep,FBA Mtb inh,FadD28 binding,Mtb UGM inh,Mtb FBA inh conf,GDH-TPI counter-2
CC(CC(C)C)=NOc1nc(C)cc(C)n1,.,.,11,.,.,.,.,.
COC(=O)Nc1nncs1,12,4,8,50*,-2,-1,145*,130*
COc1ccc(-c2cc3ccc(OC)cc3cn2)cc1,1,-3,20,46*,-1,-1,0,-3
COc1ccccc1N1CCN(N=Cc2cccnc2)CC1,.,.,-2,.,.,.,.,.
O=C1Nc2ccccc2C(=O)N2C1C1C(=O)N(Cc3ccccc3)C(=O)C1C2c1ccc(F)cc1 (centres undefined),.,.,-4,.,.,.,.,.
Cc1cc(NN=Cc2c[nH]c3ccccc23)c2ccccc2n1,.,.,0,.,.,.,.,.
COc1ccc(C=NNC(=O)c2cccc(NC(=O)c3ccc(Cl)cc3)c2)c(OC)c1,.,.,4,.,.,.,.,.
COc1ccc(CNC(=O)Nc2cccc(C(F)(F)F)c2)cc1OC,4,-6,1,2,-3,1,.,.
CCOC(=O)C1=C(O)/C(=C/c2ccc(-c3ccccc3C(=O)O)o2)SC1=Nc1ccc(C)cc1,23,.,.,-5,-2,.,.,.
CCOC(=O)COc1c(OC)cc(Cl)cc1C1Nc2ccccc2C(=O)N1c1ccccc1 (centres undefined),6,-3,6,39*,-2,-2,144*,118*
FC(F)(F)c1cccc(-c2nc3nc(Cl)c(Cl)nc3[nH]2)c1,36*,-11,.,31*,-5,2,35*,42*
CCN1CCN(C(=O)c2cc3cc(F)ccc3[nH]2)CC1,3,-2,12,82*,0,-1,148*,96*
CCc1cc(C(=O)N2CCCC(C(=O)c3cccc(OC(C)C)c3)C2)n(C)n1 (centres undefined),-7,3,8,0,-6,1,.,.
Cc1ccc(O)c(-c2cc3ccccc3[nH]2)c1,16,5,-1,52*,-1,-3,71*,45*
CCOC(=O)COc1c(OC)cc(Cl)cc1C1Nc2ccccc2C(=O)N1c1ccc(F)cc1 (centres undefined),9,2,6,33*,1,-1,24,12*
Cc1c(NC(=S)NN=Cc2ccccc2O)c(=O)n(-c2ccccc2)n1C,.,.,8,.,.,.,.,.
CCOc1ccccc1C1C2=C(COC2=O)Nc2cc3c(cc21)OCO3 (centres undefined),2,7,8,11,1,0,.,.
CCOC(=O)Nc1nnc(-c2ccccc2OC)s1,11,-7,.,42*,-2,0,137*,98*
COc1cccc2c(=O)c(C(=O)NCc3cccs3)c[nH]c12,12,-8,11,34*,-1,1,32*,26*
CC(C)CC(c1nnnn1C(C)C)N1CCN(c2cccc(Cl)c2)CC1 (centres undefined),-5,2,.,42*,-3,1,+,+
O=C(COC(=O)c1ccccc1NCCO)Nc1ccc(S(=O)(=O)NC2=NCCCCC2)cc1,18,.,12,84*,-1,.,84*,61*
C#Cc1ccc(C2C=C(C(=O)NC3CC3)OC(OCC)C2CCCO)cc1 (centres undefined),.,.,2,.,.,.,.,.
